High-throughput results (PubChem)
GBA activity: modulators of human glucocerebrosidase; P04062; purified enzyme, resorufin glucoside fluorescence (screen aimed at inhibitors), 20 min; Potency, µM; 1.1% of 48,000 active; AID 360; in the data active means potency below about 15 µM; inconclusive means mostly about 16 µM to 33 µM;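 further: the screen sought inhibitors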
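Wild-type enzyme at 0.2 nM final in 50mM citric acid/KH2PO4, 10mM sodium taurocholate, 0.01% tween-20, pH 5.9, with resorufin beta-D-glucopyranoside at 30 uM final. Compounds titrated, 20 min at RT, red fluorescence read; AC50 from titration.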
USP2a inhib: inhibitors of human ubiquitin-specific protease USP2a. O75604. USP2a enzymatic assay, qHTS inhibition. Potency, µM (doses to about 38.3 µM), inactives show at the top dose activity change, negative = inhibition, hits mostly inhibitors. 0.1% of 60,000 active. AID 927; further: nearly all actives have a fitted effect of over 60% in size
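USP2 core (20 nM final) was preincubated with compound for 30 min at RT in 20 mM Tris-HCl pH 8.0, 2 mM CaCl2, 2 mM beta-mercaptoethanol; Ub-PLA2 (20 nM) plus NBD C6-HPC (20 uM) then added, fluorescence read after 2.5 h.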
Bst PK mod: alters activity of Bacillus stearothermophilus pyruvate kinase; purified pyruvate kinase, luminescence ATP production; ribose 5-phosphate activator present at AC10; 1.2% of 51,000 active; Potency, µM; in the data active means potency below about 11 µM; inconclusive means mostly about 12 µM to 25 µM;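 the screen sought inhibitors and activators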;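 further: scaled between full activation by ribose 5 phosphate and full inhibition by luteolin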
Hsp90 Hop PPI: changes Hsp90-Hop TPR2A binding signal, up or down | AlphaScreen TPR2A-His6 binding biotin-Hsp90 C-terminal peptide | Potency, µM (top dose mostly 57 µM), inactives show at the highest dose activity change, negative = inhibition | 0.44% of 71,000 active | AID 595; active means well fitted curve in either direction with a large enough effect; inconclusive means small, poorly fitted or top-dose-only effect, or another doubt; further: on the % scale 0 is the no-effect control and ±100 the full control effect
Tau fil binding: tau filament binding; recombinant tau filaments, thioflavin S fluorescence, 15 h; filaments grown with octadecylsulfate alongside compound; Potency, µM (highest dose often 57.1 µM), without a hit: top-dose activity change, negative = inhibition; 2% of 71,000 active; AID 596; P10636;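 further: on the % scale 0 is the no-effect control and ±100 the full control effect; actives lower thioflavin S fluorescence by blocking filaments or displacing dye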
Target sequence (P10636 whole entry, looked up): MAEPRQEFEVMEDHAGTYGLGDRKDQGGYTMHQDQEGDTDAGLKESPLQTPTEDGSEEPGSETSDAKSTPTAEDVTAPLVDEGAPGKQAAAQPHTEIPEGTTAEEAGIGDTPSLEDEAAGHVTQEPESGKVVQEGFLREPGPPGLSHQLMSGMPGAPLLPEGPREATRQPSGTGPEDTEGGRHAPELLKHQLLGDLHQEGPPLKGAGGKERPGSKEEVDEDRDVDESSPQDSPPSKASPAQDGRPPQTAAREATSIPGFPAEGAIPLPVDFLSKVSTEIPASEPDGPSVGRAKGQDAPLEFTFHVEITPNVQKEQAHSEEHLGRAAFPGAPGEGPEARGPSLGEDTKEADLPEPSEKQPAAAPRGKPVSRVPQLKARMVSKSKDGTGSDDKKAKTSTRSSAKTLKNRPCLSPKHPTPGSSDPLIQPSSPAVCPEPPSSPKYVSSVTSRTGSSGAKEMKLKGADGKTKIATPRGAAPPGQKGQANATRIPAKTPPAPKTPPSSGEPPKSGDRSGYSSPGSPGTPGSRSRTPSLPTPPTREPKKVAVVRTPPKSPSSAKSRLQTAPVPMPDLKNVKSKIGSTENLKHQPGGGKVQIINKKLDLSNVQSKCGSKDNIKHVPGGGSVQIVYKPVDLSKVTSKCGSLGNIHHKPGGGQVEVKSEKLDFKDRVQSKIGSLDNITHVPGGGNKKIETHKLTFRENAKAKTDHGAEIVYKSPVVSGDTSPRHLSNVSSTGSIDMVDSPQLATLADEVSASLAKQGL
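Recombinant tau protein (human, 1 uM final) plus 30 uM ODS in HEPES pH 7.4 with NaCl, DTT and thioflavine S. Compound present from the start; fluorescence at 510 nm after 15 h, 37 C.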
15-hLO inh: blocks human 15-lipoxygenase activity. P16050. purified 15hLO-1, xylenol orange hydroperoxide absorbance. Potency, µM (highest dose often 57.1 µM), without a hit: at the highest dose activity change, negative = inhibition, usual class: inhibitors. 1.4% of 74,000 active; further: on the % scale 0 is the no-effect control and ±100 the full control effect; nearly all actives have a fitted effect of over 55% in size
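Readout: Fe(III)-xylenol orange absorbance, 573-to-405 nm ratio as reaction progress. Enzyme 40 nM purified human 15hLO-1, substrate 50 uM arachidonic acid, 6 min RT after 15 min compound preincubation; Hepes pH 7.5 buffer with Triton X-100.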
An asterisk follows results filed as active; i = inactive; ? = inconclusive; nt = not tested or not shown; ! = repeats disagree; [ ] = dose if it differs, or a comment. This is a sample that favours compounds with a hit; in the whole collection about 4.6% have one here. Unless noted, the call rests on the fitted dose curve; in most records, active means well fitted curve in the direction sought with a large enough effect; inconclusive means small, poorly fitted or top-dose-only effect, or another doubt; inactive means no such curve, though single readings can be large; an effect the other way counts as inactive or inconclusive. Potency means the concentration at half of the fitted maximal effect.

SMILES	GBA activity	USP2a inhib	Bst PK mod	Hsp90 Hop PPI	Tau fil binding	15-hLO inh
CC(=O)OC[C@@H]1O[C@@H](O/N=C2/C[C@@H](O)[C@@H](O)[C@@H]3[C@@H]4C(=O)N(C[C@@H]5CCCO5)C(=O)[C@H]4CC[C@H]23)[C@H](OC(C)=O)[C@H](OC(C)=O)[C@@H]1OC(C)=O	nt	nt	nt	nt	nt	1%[11.4 µM]
O=c1c(-c2cc(O)c(O)c(O)c2)coc2cc(O)c(O)c(O)c12	nt	0%	nt	nt	nt	10µM*
CCC(=O)N1CCc2cc(S(=O)(=O)NCCCOC)ccc21	>77	4%	>57	5%	5%	2%
Cc1cc(C(=O)CSc2nnc(-c3cccnc3)n2-c2ccccc2F)c(C)n1C	>77	27%	>11	-12%	88%	16µM*
O=C(CC1Oc2ccccc2NC1=O)NCCc1ccccc1 (stereo unspecified)	nt	nt	nt	-3%	-10%	13%
COc1ccc(-c2nc(-c3ccncc3)no2)cc1OC	>77	3%	i	-1%	-4%	-2%
CCOC(=O)c1cc(-c2ccccc2)sc1N	>77	15%	i	-16%	25µM*	?
CC1Cc2ccccc2N1C(=O)c1cnsn1 (stereo unspecified)	>77	-7%	>57	?	-7%	4µM*
O=C(Nc1ccc(N2CCN(C(=O)c3ccc(Cl)cc3)CC2)cc1)c1cccnc1	?	25%	?	-13%	10µM*	-2%
COc1ccc(N(C)S(=O)(=O)c2ccc3c(c2)oc(=O)n3C)cc1	>77	10%	>57	3%	8%	11%
COCCOC(=O)C1=C(C)NC(SCC(=O)NC(C)(C)C)=C(C#N)C1c1ccco1 (stereo unspecified)	nt	nt	>26	nt	nt	nt
CCOc1cc(NC(=O)c2ccco2)c(OCC)cc1NC(=O)Cc1cccc(OC)c1	i	23%	>57	?	10µM*	?
Cc1cccn2c(=O)c3cc(C(=O)NC(C)C)c(=N)n(Cc4ccncc4)c3nc12	>77	11%	>57	-5%	35%	-2%
Cn1c(SCC(=O)NCc2ccc3c(c2)OCO3)nnc1C1COc2ccccc2O1 (stereo unspecified)	>77	22%	>57	0%	7%	15%
COc1ccc2c(c1)c(=O)oc1cc(OCC(=O)N3CCCC(C)C3)ccc12 (stereo unspecified)	>77	41%	nt	2%	248%	-18%
CC(C)OC(=O)CSc1nnc2n1C(C)(C)Cc1ccccc1-2	>77	-2%	>57	24%	-5%	-9%
CC(=O)Nc1cccc(-c2nnc(-c3ccccc3)o2)c1	14*	7%	?	-2%	19%	-3%
Clc1nnc2ccc(-c3ccccc3)nn12	nt	5%[7.66 µM]	nt	-5%[11 µM]	-10%[11.4 µM]	-1%[11.4 µM]
Cc1cc(N)ccc1-n1c(C)ccc1C	>77	0%	>57	-3%	25µM*	?
O=S(=O)(NC1CCCC1)c1ccc(S(=O)(=O)N2CCCN(Cc3ccccc3)C2)cc1	15*	3%	>57	-2%	-28%	-10%
COc1cccc(C(=O)Nc2cccc(-c3nnc(-c4ccccc4)o3)c2)c1	nt	22%	nt	-2%	298%	?
O=C(COc1nc2ccccc2nc1N1CCOCC1)N1CCc2ccccc21	>77	2%	>57	1%	1%	8%
NC(=NCCCCCCN=C(N)/N=C(\N)Nc1ccc(Cl)cc1)/N=C(\N)Nc1ccc(Cl)cc1	nt	?	nt	-8%	6.3µM*!	?
CC(=O)N1CCN(c2ccc(Nc3nc(C)nc4c3oc3ccccc34)cc2)CC1	>77	11%	nt	?	20µM*	-11%
COc1cccc(-c2ccc3ncnc(NCc4ccc(OC)cc4OC)c3c2)c1	nt	-19%	nt	-11%	455%	-8%
SMILES	GBA activity	USP2a inhib	Bst PK mod	Hsp90 Hop PPI	Tau fil binding	15-hLO inh
CC(=O)Nc1ccccc1-c1ccc(C)o1	>77	2%	>57	-4%	3%	3%
COc1ccc(OC)c(NC(=O)C2CCCN(S(=O)(=O)c3c(C)noc3C)C2)c1 (stereo unspecified)	>77	14%	>57	-2%	25µM*	-5%
CCN(CC(=O)NC)S(=O)(=O)c1ccc(Br)cc1	>77	6%	>57	-6%	6%	3%
CC(C)=CCc1c2c(c3occ(-c4ccc(O)c(O)c4)c(=O)c3c1O)C=CC(C)(C)O2	nt	?	nt	-6%[11 µM]	3.2µM*	4µM*
CC(C)(C)c1ccc(S(=O)(=O)NCCOCC(F)(F)C(F)F)cc1	?	6%	>57	3%	-16%	-20%
O=C(CCc1nc(-c2ccccc2F)no1)NCc1ccco1	>77	-8%	>57	-4%	-9%	9%
O=C(Cc1coc2cc3c(cc12)CCC3)OCc1cc(=O)n2c(n1)sc1ccccc12	nt	25%	>57	-10%	71%	20µM*
CCOC(=O)C(C(=O)OCC)c1cc(Br)c2noc3c2c1C(=O)c1ccccc1-3	?	66%	>57	?	2µM*	-19%
CCOC(=O)CSc1nnnn1-c1cccc2ccccc12	>77	-8%	?	1%	6%	-12%
COc1cccc(-c2cc3nc(-c4ccccc4)cc(N4CCC5(CC4)OCCO5)n3n2)c1	>77	1%	nt	20µM*	28%	-5%
CCOCCn1c(CN2CCN(c3ccccc3)CC2)nc2c1c(=O)n(C)c(=O)n2C	>77	16%	>57	-4%	-13%	5%
COc1ccc(OC)c(N(CC(=O)Nc2ccccc2)S(C)(=O)=O)c1	>77	1%	>57	1%	0%	1%
CCCSc1nnc2nc3c(nn12)c1ccccc1n3C	nt	nt	nt	-27%	16µM*	5%
Cc1ccc2nc(-c3ccccn3)oc2c1	>77	4%	6.9*	2%	0%	-8%
Cc1cc(C(=O)CSc2nnc(-c3ccco3)o2)c(C)n1Cc1ccco1	>77	23%	>57	-9%	34%	25µM*
O=C1CN2C(=Nc3ccc(Cl)cc3C2c2ccccc2)CN1 (stereo unspecified)	1.3*	3%	>57	-2%	3%	-10%
O=C1CCCC/C1=C\Nc1ccc(Cl)cn1	14*	-12%	>57	-3%	5%	-16%
COc1ccc(NC(=O)c2ccc3c(c2)n(C)c(=O)n3C)cc1	nt	nt	nt	0%	29%	3%
Cc1[nH]n(-c2ccccc2)c(=O)c1-c1ccccc1	nt	3%	nt	-7%	-4%	4µM*
CCc1ccc(NC(=O)C2CCN(S(C)(=O)=O)CC2)cc1	?	4%	>57	2%	2%	-2%
O=C(c1cccn2c(=O)c3cc(Br)ccc3nc12)N1CCN(c2ccccn2)CC1	>77	13%	>57	3%	12%	-12%
CC1=C(/C=C/C(C)=C/C=C/C(C)=C/C=O)C(C)(C)CCC1	nt	nt	nt	-10%	5µM*	?
COc1ccc(N2C(=O)CC(Sc3nnc(-c4ccccc4)o3)C2=O)cc1 (stereo unspecified)	nt	21%[7.66 µM]	nt	-7%[11 µM]	-3%[11.4 µM]	-12%[11.4 µM]
COc1ccccc1Nc1nc(N)nc(CSc2ncccn2)n1	>77	0%	>57	?	8%	-12%
NC(=O)c1ccccc1[N+](=O)[O-]	nt	nt	nt	0%	0%	-1%
CCSC1=NC(=O)/C(=C2/C=Cc3ccccc3N2CC)S1	>77	nt	nt	?	4µM*	-15%
Nc1c(N2CCCC2)cc(Cl)c2nonc12	>77	27%	>57	-12%	20µM*	-18%
CN1CCN(CCCNc2nc3ccccc3c3nc(-c4ccccc4)nn23)CC1	>77	3%	10*	1%	7%	9%
COc1cccc(C(=O)Cn2c(=N)n(C)c3ccccc32)c1	i	5%	2.5*	-5%	-25%	3%
COc1ccccc1-c1cc(C(=O)N2CCN(c3ccccc3OC)CC2)no1	>77	5%	>57	-2%	0%	-7%
